Results: PubChem BioAssay AID504456 (NMMLSC, 2011)
The list shows a part of the results. Activity calls are given as the source filed them.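 How the source made its calls: active means growth rating at most 1 for wild type yeast while the TORC1 bypass strain still grows fully, rated 3; inactive means the rest.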

Test: rapamycin-like growth block in BY4741 yeast – BY4741 wild type, TORC1 bypass strain, mechanism study for yeast TOR pathway GFP screen (AID 504456)
Details: S. cerevisiae BY4741 spot growth rating, 48-72 h, at 30 µM
[1] = TORC1 bypass strain growth rating

Row | Compound | growth rating (0-3) [1] | growth rating (0-3) (stronger effect = lower value)
1 | CN(C)CCCNc1nc(N)c([N+](=O)[O-])c(Nc2cccc(F)c2)n1 | 3 | 3 (inactive)
2 | Cc1ccc(-c2nn(C(C)(C)C)c3ncnc(N)c23)cc1 | 3 | 3 (inactive)
